# Reference: the supplement of paper PMC4466140
# Experiments:
# Experiment in all cases: SPOT peptide array binding signal intensity (averaged, normalized) (arbitrary units (background-subtracted, floor 0; scale differs between SH3 domains)); higher = stronger binding of the SH3 domain to the peptide
# AgAbp1 = biological target: AgAbp1
# How it was run: (§1)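 GST-fused SH3 domains, from four yeast species, were produced in E. coli BL21(DE3) and captured on glutathione Sepharose. Membranes of cellulose carrying synthetic 15-mer peptides, in which cysteines had been replaced by serines, were exposed to each domain at 10 μg/ml overnight at 4°C in TBS-based blocking buffer. After anti-GST antibody, an HRP anti-mouse secondary and luminol, spots were imaged and quantified using Genespotter. Binding signal is normalized and background-subtracted spot intensity, averaged over replicates, in arbitrary units that differ between domains.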
# AgBbc1 = biological target: AgBbc1
# How it was run: as §1
# AgBem1-D1 = biological target: AgBem1-D1
# How it was run: as §1
# AgBzz1-D1 = biological target: AgBzz1-D1
# How it was run: as §1
# AgBzz1-D2 = biological target: AgBzz1-D2
# How it was run: as §1
# AgCyk3 = biological target: AgCyk3
# How it was run: as §1
# AgFus1 = biological target: AgFus1
# How it was run: as §1
# AgHof1 = biological target: AgHof1
# How it was run: as §1
# AgHse1 = biological target: AgHse1
# How it was run: as §1
# AgLsb1 = biological target: AgLsb1
# How it was run: as §1
# AgLsb4 = biological target: AgLsb4
# How it was run: as §1
# AgMyo5 = biological target: AgMyo5
# How it was run: as §1
# AgNbp2 = biological target: AgNbp2
# How it was run: as §1
# AgRvs167 = biological target: AgRvs167
# How it was run: as §1
# AgSho1 = biological target: AgSho1
# How it was run: as §1
# AgSla1-D1-D2 = biological target: AgSla1-D1-D2
# How it was run: as §1
# AgSla1-D3 = biological target: AgSla1-D3
# How it was run: as §1
# CaAbp1-D1 = biological target: CaAbp1-D1
# How it was run: as §1
# CaAbp1-D2 = biological target: CaAbp1-D2
# How it was run: as §1
# CaBbc1 = biological target: CaBbc1
# How it was run: as §1
# CaBem1-D1 = biological target: CaBem1-D1
# How it was run: as §1
# CaBzz1-D1 = biological target: CaBzz1-D1
# How it was run: as §1
# CaBzz1-D2 = biological target: CaBzz1-D2
# How it was run: as §1
# CaCyk3 = biological target: CaCyk3
# How it was run: as §1
# CaFus1 = biological target: CaFus1
# How it was run: as §1
# CaHof1 = biological target: CaHof1
# How it was run: as §1
# CaHse1 = biological target: CaHse1
# How it was run: as §1
# CaLsb1 = biological target: CaLsb1
# How it was run: as §1
# CaLsb4 = biological target: CaLsb4
# How it was run: as §1
# CaMyo5 = biological target: CaMyo5
# How it was run: as §1
# CaNbp2 = biological target: CaNbp2
# How it was run: as §1
# CaRvs167 = biological target: CaRvs167
# How it was run: as §1
# CaRvs167-3 = biological target: CaRvs167-3
# How it was run: as §1
# CaSho1 = biological target: CaSho1
# How it was run: as §1
# CaSla1-D1-D2 = biological target: CaSla1-D1-D2
# How it was run: as §1
# CaSla1-D3 = biological target: CaSla1-D3
# How it was run: as §1
# ScAbp1 = biological target: ScAbp1
# How it was run: as §1
# ScBbc1 = biological target: ScBbc1
# How it was run: as §1
# ScBem1-D1 = biological target: ScBem1-D1
# How it was run: as §1
# ScBzz1-D1 = biological target: ScBzz1-D1
# How it was run: as §1
# ScBzz1-D2 = biological target: ScBzz1-D2
# How it was run: as §1
# ScCyk3 = biological target: ScCyk3
# How it was run: as §1
# ScFus1 = biological target: ScFus1
# How it was run: as §1
# ScHof1 = biological target: ScHof1
# How it was run: as §1
# ScHse1 = biological target: ScHse1
# How it was run: as §1
# ScLsb1 = biological target: ScLsb1
# How it was run: as §1
# ScLsb2 = biological target: ScLsb2
# How it was run: as §1
# ScLsb3 = biological target: ScLsb3
# How it was run: as §1
# ScLsb4 = biological target: ScLsb4
# How it was run: as §1
# ScMyo3 = biological target: ScMyo3
# How it was run: as §1
# ScMyo5 = biological target: ScMyo5
# How it was run: as §1
# ScNbp2 = biological target: ScNbp2
# How it was run: as §1
# ScPex13 = biological target: ScPex13
# How it was run: as §1
# ScRvs167 = biological target: ScRvs167
# How it was run: as §1
# ScSho1 = biological target: ScSho1
# How it was run: as §1
# ScSla1-D1-D2 = biological target: ScSla1-D1-D2
# How it was run: as §1
# ScSla1-D3 = biological target: ScSla1-D3
# How it was run: as §1
# SpAbp1-D1 = biological target: SpAbp1-D1
# How it was run: as §1
# SpBbc1 = biological target: SpBbc1
# How it was run: as §1
# SpBzz1-D1 = biological target: SpBzz1-D1
# How it was run: as §1
# SpBzz1-D2 = biological target: SpBzz1-D2
# How it was run: as §1
# SpCyk3 = biological target: SpCyk3
# How it was run: as §1
# SpHof1 = biological target: SpHof1
# How it was run: as §1
# SpHof1-2 = biological target: SpHof1-2
# How it was run: as §1
# SpHof1-3 = biological target: SpHof1-3
# How it was run: as §1
# SpHse1 = biological target: SpHse1
# How it was run: as §1
# SpLsb1 = biological target: SpLsb1
# How it was run: as §1
# SpLsb4 = biological target: SpLsb4
# How it was run: as §1
# SpMyo1 = biological target: SpMyo1
# How it was run: as §1
# SpNbp2 = biological target: SpNbp2
# How it was run: as §1
# SpPex13 = biological target: SpPex13
# How it was run: as §1
# SpRvs167 = biological target: SpRvs167
# How it was run: as §1
# SpSla1-D1-D2 = biological target: SpSla1-D1-D2
# How it was run: as §1
# SpSla1-D3 = biological target: SpSla1-D3
# How it was run: as §1
binder,measurement,setting,value
FLIKFTPKFPQSIDH,SPOT peptide array binding signal intensity,AgAbp1,11
same,SPOT peptide array binding signal intensity,AgBbc1,89.8
same,SPOT peptide array binding signal intensity,AgBem1-D1,681
same,SPOT peptide array binding signal intensity,AgBzz1-D1,120
same,SPOT peptide array binding signal intensity,AgBzz1-D2,229
same,SPOT peptide array binding signal intensity,AgCyk3,165
same,SPOT peptide array binding signal intensity,AgFus1,1690
same,SPOT peptide array binding signal intensity,AgHof1,45
same,SPOT peptide array binding signal intensity,AgHse1,1660
same,SPOT peptide array binding signal intensity,AgLsb1,2.5
same,SPOT peptide array binding signal intensity,AgLsb4,1180
same,SPOT peptide array binding signal intensity,AgMyo5,1.5
same,SPOT peptide array binding signal intensity,AgNbp2,669
same,SPOT peptide array binding signal intensity,AgRvs167,15
same,SPOT peptide array binding signal intensity,AgSho1,814
same,SPOT peptide array binding signal intensity,AgSla1-D1-D2,524
same,SPOT peptide array binding signal intensity,AgSla1-D3,33.8
same,SPOT peptide array binding signal intensity,CaAbp1-D1,172
same,SPOT peptide array binding signal intensity,CaAbp1-D2,120
same,SPOT peptide array binding signal intensity,CaBbc1,75
same,SPOT peptide array binding signal intensity,CaBem1-D1,103
same,SPOT peptide array binding signal intensity,CaBzz1-D1,819
same,SPOT peptide array binding signal intensity,CaBzz1-D2,281
same,SPOT peptide array binding signal intensity,CaCyk3,136
same,SPOT peptide array binding signal intensity,CaFus1,3550
same,SPOT peptide array binding signal intensity,CaHof1,6.5
same,SPOT peptide array binding signal intensity,CaHse1,588
same,SPOT peptide array binding signal intensity,CaLsb1,10
same,SPOT peptide array binding signal intensity,CaLsb4,299
same,SPOT peptide array binding signal intensity,CaMyo5,94
same,SPOT peptide array binding signal intensity,CaNbp2,1020
same,SPOT peptide array binding signal intensity,CaRvs167,651
same,SPOT peptide array binding signal intensity,CaRvs167-3,2160
same,SPOT peptide array binding signal intensity,CaSho1,2110
same,SPOT peptide array binding signal intensity,CaSla1-D1-D2,43
same,SPOT peptide array binding signal intensity,CaSla1-D3,585
same,SPOT peptide array binding signal intensity,ScAbp1,7
same,SPOT peptide array binding signal intensity,ScBbc1,5.5
same,SPOT peptide array binding signal intensity,ScBem1-D1,47.5
same,SPOT peptide array binding signal intensity,ScBzz1-D1,224
same,SPOT peptide array binding signal intensity,ScBzz1-D2,611
same,SPOT peptide array binding signal intensity,ScCyk3,145
same,SPOT peptide array binding signal intensity,ScFus1,1850
same,SPOT peptide array binding signal intensity,ScHof1,3.25
same,SPOT peptide array binding signal intensity,ScHse1,2710
same,SPOT peptide array binding signal intensity,ScLsb1,1
same,SPOT peptide array binding signal intensity,ScLsb2,9
same,SPOT peptide array binding signal intensity,ScLsb3,706
same,SPOT peptide array binding signal intensity,ScLsb4,80
same,SPOT peptide array binding signal intensity,ScMyo3,15.5
same,SPOT peptide array binding signal intensity,ScMyo5,14
same,SPOT peptide array binding signal intensity,ScNbp2,715
same,SPOT peptide array binding signal intensity,ScPex13,86.5
same,SPOT peptide array binding signal intensity,ScRvs167,47
same,SPOT peptide array binding signal intensity,ScSho1,2000
same,SPOT peptide array binding signal intensity,ScSla1-D1-D2,322
same,SPOT peptide array binding signal intensity,ScSla1-D3,232
same,SPOT peptide array binding signal intensity,SpAbp1-D1,50.5
same,SPOT peptide array binding signal intensity,SpBbc1,27
same,SPOT peptide array binding signal intensity,SpBzz1-D1,1440
LPPPPPPPPPPPLPQ,SPOT peptide array binding signal intensity,CaNbp2,10
same,SPOT peptide array binding signal intensity,CaRvs167,≤ 0
same,SPOT peptide array binding signal intensity,CaRvs167-3,0.5
same,SPOT peptide array binding signal intensity,CaSho1,4.5
same,SPOT peptide array binding signal intensity,CaSla1-D1-D2,5.5
same,SPOT peptide array binding signal intensity,CaSla1-D3,0.5
same,SPOT peptide array binding signal intensity,ScAbp1,2.5
same,SPOT peptide array binding signal intensity,ScBbc1,2.5
same,SPOT peptide array binding signal intensity,ScBem1-D1,≤ 0
same,SPOT peptide array binding signal intensity,ScBzz1-D1,16
same,SPOT peptide array binding signal intensity,ScBzz1-D2,2
same,SPOT peptide array binding signal intensity,ScCyk3,0.5
same,SPOT peptide array binding signal intensity,ScFus1,≤ 0
same,SPOT peptide array binding signal intensity,ScHof1,9.25
same,SPOT peptide array binding signal intensity,ScHse1,23
same,SPOT peptide array binding signal intensity,ScLsb1,0.5
same,SPOT peptide array binding signal intensity,ScLsb2,≤ 0
same,SPOT peptide array binding signal intensity,ScLsb3,54
same,SPOT peptide array binding signal intensity,ScLsb4,1.5
same,SPOT peptide array binding signal intensity,ScMyo3,1930
same,SPOT peptide array binding signal intensity,ScMyo5,933
same,SPOT peptide array binding signal intensity,ScNbp2,16
same,SPOT peptide array binding signal intensity,ScPex13,41.8
same,SPOT peptide array binding signal intensity,ScRvs167,≤ 0
same,SPOT peptide array binding signal intensity,ScSho1,≤ 0
same,SPOT peptide array binding signal intensity,ScSla1-D1-D2,16.5
same,SPOT peptide array binding signal intensity,ScSla1-D3,≤ 0
same,SPOT peptide array binding signal intensity,SpAbp1-D1,3
same,SPOT peptide array binding signal intensity,SpBbc1,0.5
same,SPOT peptide array binding signal intensity,SpBzz1-D1,4870
same,SPOT peptide array binding signal intensity,SpBzz1-D2,7.5
same,SPOT peptide array binding signal intensity,SpCyk3,≤ 0
same,SPOT peptide array binding signal intensity,SpHof1,≤ 0
same,SPOT peptide array binding signal intensity,SpHof1-2,≤ 0
same,SPOT peptide array binding signal intensity,SpHof1-3,0.5
same,SPOT peptide array binding signal intensity,SpHse1,2.25
same,SPOT peptide array binding signal intensity,SpLsb1,≤ 0
same,SPOT peptide array binding signal intensity,SpLsb4,≤ 0
same,SPOT peptide array binding signal intensity,SpMyo1,1520
same,SPOT peptide array binding signal intensity,SpNbp2,2
same,SPOT peptide array binding signal intensity,SpPex13,≤ 0
same,SPOT peptide array binding signal intensity,SpRvs167,5.33
same,SPOT peptide array binding signal intensity,SpSla1-D1-D2,3
same,SPOT peptide array binding signal intensity,SpSla1-D3,≤ 0
